# Records with an inconclusive call do not appear. The source made the active and inactive calls. Calls come from the whole dose curve; as a rule, active = well fitted cell-killing curve with a large enough effect; inconclusive = small, poorly fitted or top-dose-only effect; inactive = flat fitted curve, though single readings scatter.
# Experiment: qHTS assay to identify small molecule inhibitors of chordoma cells - UCH-2 (AID 1259356)
# Conditions: UCH-2 chordoma viability, CellTiter-Glo ATP luminescence, 48 h; series mostly up to 46.1 µM; activity change, negative = inhibition: at the top concentration
# Description: NIH Chemical Genomics Center [NCGC]
# Chordoma is a rare and slow growing tumor that can occur anywhere along the spine, from the base of the skull to the tailbone. Current treatment options for chordoma is surgery and radiation therapy for those who are not candidates for surgery. But chordomas tend to return in the same location or surrounding areas of the original tumor after surgery and/or radiation. Chemotherapy can slow down the progression of the tumor. As chordoma is slow growing, the general cytotoxic agents that kill fast growing cells are ineffective, and some patients have been reported to respond to molecularly targeted drugs.
# NCATS Pharmaceutical Collection (NPC) containing approximately 3000 clinically approved and investigational drugs were used to screen at 15 concentrations in a chordoma cell lines, UCH-2, to identify small molecule compounds that can inhibit chordoma cell growth.
# NCGC Assay Protocol Summary:
# Human chordoma cell line UCH-2 was dispensed at 800 per well in 4uL of culture medium into white solid bottom 1536-well plates (Corning Life Sciences, Corning, NY) using a Multidrop Combi (Thermo Scientific, Waltham, MA) dispenser. The assay plates were incubated at 37 C and 5% CO2 for an overnight, and then 23nL of compounds dissolved in DMSO and positive control were transferred using a Pintool station (Wako, San Diego, CA). Compound treatment was followed by the addition of 1uL of the combination compounds (1uM Auranofin, 500nM each of Camptothecin, Doxorubicin, Rubitecan, and Topotecan) and assay medium to each well of the assay plates using Flying Reagent Dispenser (FRD, Aurora Discovery, San Diego, CA). The assay plates were incubated at 37 C and 5% CO2 for 48hr. Then 5uL of CellTiter-Glo reagent (Promega Corporation, Madison, WI) was added to each well of the assay plates using FRD. After 30min incubation at room temperature, the luminescence signal was quantified using a ViewLux plate reader (PerkinElmer, Shelton, CT).
# % is set by controls: 0 for no effect and ±100 for the full control effect.
row,Compound,"activity change, negative = inhibition"
1,CCN(CC)CCCC(C)Nc1ccnc2cc(Cl)ccc12 (stereo not given),5.81% (inactive)
2,Cc1ccccc1C(OCCN(C)C)c1ccccc1 (stereo not given),2.36% (inactive)
3,Cc1oncc1C(=O)Nc1ccc(C(F)(F)F)cc1,-1.69% [at 20.6 µM] (inactive)
4,CCn1cc(C(=O)O)c(=O)c2cc(F)c(N3CCNC(C)C3)c(F)c21 (stereo not given),2.72% (inactive)
5,Cc1[nH]c(=O)c(C#N)cc1-c1ccc2nccn2c1,-17% (inactive)
6,Cc1[nH]c(=O)c(C#N)cc1-c1ccncc1,-7.56% (inactive)
7,Clc1ccc(Nc2nnc(Cc3ccncc3)c3ccccc23)cc1,2.93% (inactive)
8,CCCCNc1cc(C(=O)O)cc(S(N)(=O)=O)c1Oc1ccccc1,8.06% [at 20.6 µM] (inactive)
9,N#Cc1ccc(C(c2ccc(C#N)cc2)n2cncn2)cc1,13% [at 20.6 µM] (inactive)
10,CCCc1nc2c(C)cc(-c3nc4ccccc4n3C)cc2n1Cc1ccc(-c2ccccc2C(=O)O)cc1,11.2% (inactive)
11,OC(CN1CCC(Cc2ccc(F)cc2)CC1)c1ccc(Cl)cc1 (stereo not given),4.46% (inactive)
12,CC(C[N+](C)(C)C)OC(N)=O (stereo not given),1.29% (inactive)
13,NC(=O)c1cnccn1,1.25% (inactive)
14,Cc1cn[nH]c1,3.88% (inactive)
15,C#Cc1cccc(Nc2ncnc3cc(OCCOC)c(OCCOC)cc23)c1,-1.64% (inactive)
16,O=NN(CCCl)C(=O)NCCCl,-0.964% (inactive)
17,CCc1ccc(CCOc2ccc(CC3SC(=O)NC3=O)cc2)nc1 (stereo not given),-7.17% (inactive)
18,C1COC(NC(C2CC2)C2CC2)=N1,3.42% (inactive)
19,NNCCc1ccccc1,4.65% [at 20.6 µM] (inactive)
20,Cc1cnc(NC(=O)C2=C(O)c3ccccc3S(=O)(=O)N2C)s1,3.07% (inactive)

row,Compound,"activity change, negative = inhibition"
1,NCCCC(N)(C(=O)O)C(F)F (stereo not given),16.9% (inactive)
2,c1ccc([C@H]2CN3CCSC3=N2)cc1,6.52% (inactive)
3,O=c1n(CCCN2CCN(c3cccc(Cl)c3)CC2)nc2ccccn12,1.74% [at 20.6 µM] (inactive)
4,CN1CCN(CCCN2c3ccccc3Sc3ccc(C(F)(F)F)cc32)CC1,-4.11% (inactive)
5,CCOC(=O)N1CCC(=C2c3ccc(Cl)cc3CCc3cccnc32)CC1,1.88% (inactive)
6,N=c1nc(N2CCCCC2)cc(N)n1O,3.53% (inactive)
7,CC(C)(C)NCC(O)c1ccc(O)c(CO)c1 (stereo not given),4.36% (inactive)
8,Oc1ccc(C2CNCCc3c2cc(O)c(O)c3Cl)cc1 (stereo not given),-1.02% (inactive)
9,CC(C)NCC(O)COc1ccc(COCCOC(C)C)cc1 (stereo not given),10.8% (inactive)
10,O=C(O)COCCN1CCN(C(c2ccccc2)c2ccc(Cl)cc2)CC1 (stereo not given),-1.42% [at 20.6 µM] (inactive)
11,CCCC(CCC)C(=O)O,3.78% (inactive)
12,Nc1nc2c(ncn2COCCO)c(=O)[nH]1,3.16% [at 20.6 µM] (inactive)
13,O=C1CCc2cc(OCCCCc3nnnn3C3CCCCC3)ccc2N1,1.02% (inactive)
14,NCCc1ccc(O)c(O)c1,6.98% (inactive)
15,O=C1CCC(N2C(=O)c3ccccc3C2=O)C(=O)N1 (stereo not given),6.48% (inactive)
16,CNC[C@H](O)c1cccc(O)c1,-8.37% (inactive)
17,NC(N)=NC(=O)c1nc(Cl)c(N)nc1N,0.459% (inactive)
18,CC(c1cc2ccccc2s1)N(O)C(N)=O (stereo not given),0.703% (inactive)
19,COc1ccc2nc(S(=O)Cc3ncc(C)c(OC)c3C)[nH]c2c1 (stereo not given),5.03% (inactive)
20,CC(=O)Oc1ccccc1C(=O)O,2.8% (inactive)
